The source of these data is PubChem BioAssay (Tox21).

The structures appear in SMILES notation. Records with an inconclusive call do not appear. Calls of active or inactive are those of the source. Unless noted, the call rests on the fitted dose curve; in most records, active means well fitted curve in the direction sought with a large enough effect in the repeat runs; inconclusive means weak or mixed curves; inactive means no such curve, though single readings can be large; an effect the other way counts as inactive or inconclusive.

The nature of assay [1]: qHTS assay to identify small molecule antagonists of the peroxisome proliferator-activated receptor delta (PPARd) signaling pathway - cell viability counter screen (AID 743213). Further: nearly all actives have a fitted effect of over 50% in size. Put shortly:
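Same-well viability: cells pre-incubated 5 h, dosed with compound plus 300 nM L165041, kept 17 h at 37 C, FRET substrate 2 h RT, then CellTiter-Glo 30 min RT and luminescence.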
A general note: Quantitative high-throughput screening tests each substance at several concentrations.

Assay [2] can be described thus: qHTS assay to identify small molecule agonists of the farnesoid-X-receptor (FXR) signaling pathway - cell viability counter screen (AID 743218). Further: nearly all actives have a fitted effect of over 45% in size. Put shortly:
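Cells were seeded, left 5 h at 37 C and 5% CO2, then dosed with compound in DMSO for 16 h. After the beta-lactamase FRET read, CellTiter-Glo was added and luminescence measured 30 min later.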

Assay [3] is described as follows: qHTS assay to identify small molecule antagonists of the farnesoid-X-receptor (FXR) signaling pathway - cell viability counter screen (AID 743221; active means well fitted cell-killing curve with a large enough effect in the repeat runs, not every such curve was filed as active; further: nearly all actives have a fitted effect of over 50% in size). Put shortly: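 HEK 293T FXR-bla cells, 5 h pre-incubation; compound + CDCA 50 uM final, 16 h, 37 C; beta-lactamase FRET read first, then CellTiter-Glo luminescence, 30 min RT.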
Assay [4] is described as follows: qHTS assay to identify small molecule agonists of the vitamin D receptor (VDR) signaling pathway - cell viability counter screen (AID 743224). Further: nearly all actives have a fitted effect of over 50% in size. Put shortly: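 Cells: VDR-bla, 2,000/well, settled 4 h. Treatment: compounds in DMSO, 16 h, 37C/5% CO2. Readout: CellTiter-Glo luminescence after 30 min RT.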
Assay [5] in a line: qHTS assay to identify small molecule antagonists of the vitamin D receptor (VDR) signaling pathway - cell viability counter screen (AID 743225). Further: nearly all actives have a fitted effect of over 50% in size. In a few lines: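 Viability counter screen run in the same wells as the beta-lactamase reporter assay: HEK 293T VDR-UAS-bla cells, 16 h compound exposure at 37C with 3 nM (final) 1-alpha,25-dihydroxyvitamin D3. CellTiter-Glo luminescence, 30 min, room temperature.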

A short description of assay [6]: qHTS assay to identify small molecule agonists of the NFkB signaling pathway - cell viability counter screen (AID 1159515; calls by dose curve; further: nearly all actives have a fitted effect of over 55% in size). Put shortly:
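Cells are seeded (2,000 NFkB-bla ME-180 per well), rested overnight, and dosed with DMSO-dissolved compounds for 5 hr at 37 C. Viability is then read by CellTiter-Glo luminescence after 30 min at room temperature.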

Assay [7] is described as follows: qHTS assay to identify small molecule agonists of the endoplasmic reticulum stress response signaling pathway - cell viability counter screen (AID 1159517; calls by dose curve; further: nearly all actives have a fitted effect of over 50% in size). In a few lines:
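Steps: seed 1,500 ESRE-bla HeLa cells per well; incubate overnight at 37 C, 5% CO2; add compounds in DMSO for 5 hr; run FRET substrate 2 hr RT; add CellTiter-Glo, wait 30 min, read luminescence.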

Assay [8] can be described thus: qHTS assay to identify small molecule antagonists of the retinoid-related orphan receptor gamma (ROR-gamma) signaling pathway - cell viability counter screen (AID 1159520). Further: nearly all actives have a fitted effect of over 50% in size. In a few lines: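 Tet-on ROR gamma CHO cells were given compounds for 2 hr, then doxycycline hyclate at 1 uM final, and incubated 16 hr at 37 C. Viability was measured as ATP content by CellTiter-Glo luminescence.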

Assay [9] concerns the target Nuclear receptor ROR-gamma (Homo sapiens) (UniProt P51449). Description: qHTS assay to identify small molecule antagonists of the retinoid-related orphan receptor gamma (ROR-gamma) signaling pathway (AID 1159521; further: nearly all actives have a fitted effect of over 50% in size). Put shortly:
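Luminescence readout (ONE-Glo, 30 min RT) after 16 h doxycycline induction; loss of signal scored as antagonism. CHO cells with TET-inducible RORγ and RORE-LUC reporter; compounds added 2 h before 1 uM final doxycycline.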

Assay [10] can be described thus: qHTS assay to identify small molecule agonists of the AP-1 signaling pathway - cell viability counter screen (AID 1159525; calls by dose curve; further: nearly all actives have a fitted effect of over 55% in size). In a few lines:
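Same-well cytotoxicity counter screen of the Tox21 10K library in ME-180 cells. The readout is ATP-dependent luminescence after 5 h compound treatment. Data are normalised to DMSO and tetra n-octyl ammonium bromide controls.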

The target in assay [11] is Retinoic acid receptor RXR-alpha (Homo sapiens) (UniProt P19793). Description: qHTS assay to identify small molecule agonists of the RXR signaling pathway (AID 1159527; calls by dose curve; further: nearly all actives have a fitted effect of over 35% in size). Put shortly: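 Agonist mode; 9-cis retinoic acid positive control. HEK 293T UAS-bla reporter cells, 2% charcoal-stripped FBS, 16 hr compound exposure at 37 C/5% CO2. LiveBLAzer B/G FRET substrate 2 hr RT; ex 405, em 460/530 nm.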
Retinoic acid receptor RXR-alpha (Homo sapiens), sequence (P19793 whole entry, looked up): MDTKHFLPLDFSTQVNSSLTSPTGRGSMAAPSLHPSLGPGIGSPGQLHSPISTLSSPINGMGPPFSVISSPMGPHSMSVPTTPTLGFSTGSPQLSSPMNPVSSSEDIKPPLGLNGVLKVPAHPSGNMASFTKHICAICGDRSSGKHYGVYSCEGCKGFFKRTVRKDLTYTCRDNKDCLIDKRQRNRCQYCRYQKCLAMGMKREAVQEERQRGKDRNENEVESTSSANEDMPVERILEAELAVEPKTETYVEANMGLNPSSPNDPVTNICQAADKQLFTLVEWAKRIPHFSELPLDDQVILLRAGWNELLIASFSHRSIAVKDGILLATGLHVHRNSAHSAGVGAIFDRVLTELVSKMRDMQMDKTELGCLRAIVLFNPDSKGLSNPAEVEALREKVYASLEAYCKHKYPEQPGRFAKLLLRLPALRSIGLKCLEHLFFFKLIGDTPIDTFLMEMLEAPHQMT

Assay [12] is described as follows: qHTS assay to identify small molecule agonists of the RXR signaling pathway - cell viability counter screen (AID 1159529). Further: nearly all actives have a fitted effect of over 50% in size. Put shortly: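 Luminescence from CellTiter-Glo (30 min, RT) measured viability in the same wells as the beta-lactamase reporter readout. Cells: GeneBLAzer RXR-alpha HEK 293T, 2% charcoal-stripped FBS. Compound exposure 16 hr, 37 C.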
Assay [13] addresses Peroxisome proliferator-activated receptor delta (Homo sapiens) (UniProt Q03181). The assay is described as follows: qHTS assay to identify small molecule antagonists of the peroxisome proliferator-activated receptor delta (PPARd) signaling pathway (AID 743215; active means well fitted inhibition curve with a large enough effect in the signal ratio in the repeat runs, not every such curve was filed as active; the % refers to the signal ratio;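 further: cells stimulated with agonist L165041 at 300 nM final during compound exposure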). In a few lines: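 Cells: HEK293H with a UAS-driven beta-lactamase reporter responsive to PPARd. Compounds were co-added with L165041 (300 nM, final) and incubated 17 h at 37 C before a 2 h room-temperature FRET substrate step and fluorescence reading.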

Assay [14] addresses Bile acid receptor (Homo sapiens) (UniProt Q96RI1). The assay is described as follows: qHTS assay to identify small molecule antagonists of the farnesoid-X-receptor (FXR) signaling pathway (AID 743217; active means well fitted inhibition curve with a large enough effect in the signal ratio in the repeat runs, not every such curve was filed as active; the % refers to the signal ratio). In a few lines:
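Cells carrying a UAS-driven beta-lactamase reporter (GeneBLAzer FXR-UAS-bla HEK 293T) were plated and rested 5 h at 37 °C. Compounds in DMSO were added alongside chenodeoxycholic acid agonist at 50 uM final and left 16 h at 37 °C before FRET substrate readout.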

Assay [15] concerns the target Vitamin D3 receptor (Homo sapiens) (UniProt P11473). Description: qHTS assay to identify small molecule antagonists of the vitamin D receptor (VDR) signaling pathway (AID 743223; active means well fitted inhibition curve with a large enough effect in the signal ratio in the repeat runs, not every such curve was filed as active; the % refers to the signal ratio). Put shortly: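 Beta-lactamase reporter read-out: FRET substrate fluorescence after 2 h at room temperature, following 16 h exposure of VDR-bla cells to test compound plus 3 nM (final) 1alpha,25-dihydroxyvitamin D3 agonist at 37C.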
Potency means the concentration at half of the fitted maximal effect.

Peroxisome proliferator-activated receptor delta (Homo sapiens), sequence (Q03181 whole entry, looked up): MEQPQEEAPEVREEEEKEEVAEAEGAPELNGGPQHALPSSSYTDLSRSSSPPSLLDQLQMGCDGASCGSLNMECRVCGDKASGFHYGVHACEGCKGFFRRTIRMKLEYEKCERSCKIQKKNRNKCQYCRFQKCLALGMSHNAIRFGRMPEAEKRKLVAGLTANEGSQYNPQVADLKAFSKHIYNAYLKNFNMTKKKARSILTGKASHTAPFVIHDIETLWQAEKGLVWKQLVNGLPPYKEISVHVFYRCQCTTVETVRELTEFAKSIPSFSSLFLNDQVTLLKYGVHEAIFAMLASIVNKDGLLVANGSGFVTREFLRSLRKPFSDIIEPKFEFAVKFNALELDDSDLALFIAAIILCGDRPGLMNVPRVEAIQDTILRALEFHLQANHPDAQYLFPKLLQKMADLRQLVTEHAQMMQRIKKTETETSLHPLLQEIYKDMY
Bile acid receptor (Homo sapiens), sequence (Q96RI1 whole entry, looked up): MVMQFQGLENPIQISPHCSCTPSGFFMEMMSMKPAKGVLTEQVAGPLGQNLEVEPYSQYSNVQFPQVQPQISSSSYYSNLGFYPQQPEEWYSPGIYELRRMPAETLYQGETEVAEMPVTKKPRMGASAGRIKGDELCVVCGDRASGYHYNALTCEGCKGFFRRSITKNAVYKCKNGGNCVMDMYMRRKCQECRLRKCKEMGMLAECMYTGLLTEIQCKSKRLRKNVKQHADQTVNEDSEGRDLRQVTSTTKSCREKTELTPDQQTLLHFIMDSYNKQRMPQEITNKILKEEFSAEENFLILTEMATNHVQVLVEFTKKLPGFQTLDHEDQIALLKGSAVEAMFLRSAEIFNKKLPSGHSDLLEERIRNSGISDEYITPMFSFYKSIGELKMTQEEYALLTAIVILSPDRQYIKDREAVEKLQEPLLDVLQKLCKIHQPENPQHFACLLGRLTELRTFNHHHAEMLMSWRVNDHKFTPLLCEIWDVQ
Vitamin D3 receptor (Homo sapiens), sequence (P11473 whole entry, looked up): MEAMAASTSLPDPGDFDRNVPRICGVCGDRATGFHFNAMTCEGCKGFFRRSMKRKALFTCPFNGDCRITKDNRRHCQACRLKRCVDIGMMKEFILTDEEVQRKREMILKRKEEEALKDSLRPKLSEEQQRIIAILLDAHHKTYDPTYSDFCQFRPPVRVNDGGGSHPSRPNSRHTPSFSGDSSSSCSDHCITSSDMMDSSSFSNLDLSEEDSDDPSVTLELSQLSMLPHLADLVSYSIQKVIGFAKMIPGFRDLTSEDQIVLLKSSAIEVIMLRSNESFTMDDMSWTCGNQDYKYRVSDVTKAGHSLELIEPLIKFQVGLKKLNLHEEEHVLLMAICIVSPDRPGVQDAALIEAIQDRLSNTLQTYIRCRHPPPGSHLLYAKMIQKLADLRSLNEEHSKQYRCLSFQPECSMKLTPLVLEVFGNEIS

As for `CC1=NC(C)OC1C` (centres undefined), the Potency entry in assay [1], in [2], in assay [3], in [4], in [5] and in assay [6] was “inactive” throughout. For the same compound, the Potency entry in assay [7], in [8], in [9], in assay [10], in assay [11] and in [12] was “inactive” in each case.
With `CC(C)CCCCCCCCCCCCCCC(=O)O`, the Potency result in [1], in [13], in assay [3], in assay [4], in [6] and in [7] was “inactive” throughout. The Potency result in [12] is “inactive”. For the same compound, the Potency in assay [8] was 68.6 µM (active); in assay [9] it was 54.5 µM (active); in assay [10], 24.5 µM (active); in [11], 11 µM (active).
As for `CCCCCCCCCCCCCCCCCC[N+](C)(C)C`, the Potency was 27.6 µM (active) in assay [1]; 24.6 µM (active) in assay [2]; 55.1 µM (active) in assay [3]; 24.6 µM (active) in assay [4]; 3.9 µM (active) in assay [5]; 55.1 µM (active) in assay [6]. Besides, the Potency in assay [7] is 49.1 µM (active); in assay [8] it was 54.6 µM (active); in [9], 6.13 µM (active); in assay [10] it was 49.1 µM (active); in assay [12], 24.6 µM (active).
For `CCCCC(CC)CN=C(N)NC(N)=NCCCCCCN=C(N)NC(N)=NCC(CC)CCCC` (centres undefined), the Potency is 8.41 µM (active) in [1]; 13.3 µM (active) in assay [2]; 21.1 µM (active) in assay [3]; 23.7 µM (active) in [4]; 7.56 µM (active) in assay [5]; 19 µM (active) in assay [6]. Besides, the Potency in [7] was 16.9 µM (active); in assay [8], 26.6 µM (active); in assay [9] it was 26.6 µM (active); in assay [10], 10.7 µM (active); in assay [12], 8.49 µM (active).
On to `Cc1cc(O)c2ccccc2c1O`, for which the Potency in assay [1] is 10.6 µM (active); in [13] it was 10.6 µM (active); in assay [14], 16.8 µM (active); in assay [2] it was 13.3 µM (active); in assay [3] it was 23.7 µM (active); in assay [4], 7.5 µM (active). Besides, the Potency in assay [5] was 13.4 µM (active); in assay [6] it was 13.4 µM (active); in assay [7], 16.9 µM (active); in assay [8], 7.5 µM (active); in assay [9], 11.9 µM (active); in assay [10] it was 10.7 µM (active). For the same compound, the Potency in [12] was 15.1 µM (active).
`CCCCN1C(=O)[C@@H]([C@H](O)C2CCCCC2)NC(=O)C12CCN(Cc1ccc(Oc3ccc(C(=O)O)cc3)cc1)CC2`: the Potency result in [1], in assay [13], in assay [3], in assay [6], in assay [7] and in assay [8] was “inactive” in each case. The Potency result in assay [9], in [10] and in [12] was “inactive” throughout.
In the case of `CCc1cc(Cc2cc(CC)cc(C(C)(C)C)c2O)c(O)c(C(C)(C)C)c1`, the Potency in assay [1] is 6.92 µM (active); in assay [2], 11 µM (active); in assay [3], 11 µM (active); in assay [15], 17.4 µM (active); in [4], 6.17 µM (active); in [6], 15.5 µM (active). In addition, the Potency in [7] was 21.9 µM (active); in [8], 27.3 µM (active); in assay [9], 19.3 µM (active); in assay [10], 11 µM (active); in assay [12], 13.8 µM (active).
As for `CCCCCCCCCCCC[N+](C)(C)CCCCCCCCCCCC`, the Potency in assay [1] was 13.8 µM (active); in [14] it was 49 µM (active); in assay [2], 27.5 µM (active); in assay [4], 19.5 µM (active); in [5], 24.5 µM (active); in [6], 21.9 µM (active). In addition, the Potency in [7] was 43.6 µM (active); in [8], 27.3 µM (active); in assay [9], 19.3 µM (active); in [10], 30.9 µM (active); in assay [12], 15.5 µM (active).
